LYPLA1 counter – LYPLA1 inhibitors, primary screen, counter-screen for PME1 inhibitor project, biochemical, fluorescence polarization, FP-Rh probe ABPP. Acyl-protein thioesterase 1 (Homo sapiens), O75608. recombinant LYPLA1. inhibition, % at 5.9 µM. 320,000 compounds, 0.16% hits;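 active = inhibition above the mean of all tested compounds plus 3 SD, set per campaign, cut at about 14% in these data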;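 note: inhibitors block serine hydrolase probe labeling of LYPLA1 so polarization falls; 0% = enzyme with DMSO and 100% = wells lacking LYPLA1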
Target sequence (O75608 whole entry, looked up): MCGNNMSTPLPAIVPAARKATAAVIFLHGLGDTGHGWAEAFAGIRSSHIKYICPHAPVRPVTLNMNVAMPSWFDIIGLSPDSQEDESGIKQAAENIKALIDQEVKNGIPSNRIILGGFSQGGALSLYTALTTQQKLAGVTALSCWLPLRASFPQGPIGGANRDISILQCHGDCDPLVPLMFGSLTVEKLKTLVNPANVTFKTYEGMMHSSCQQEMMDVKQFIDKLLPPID
PREPL inhibitor – PREPL enzyme inhibitors, primary screen, biochemical, fluorescence polarization; recombinant PREPL, fluorescence polarization activity-based probe; Prolyl endopeptidase-like (Homo sapiens), Q4J6C6; 320,000 compounds, 0.68% hits; AID 2751, 2010; inhibition, % at 5.96 µM; in the data active = inhibition above about 43%;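 note: 0% = enzyme with DMSO and 100% = wells lacking enzyme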
LYPLA2 inh – LYPLA2 inhibitors, primary screen, counter-screen for PME1 inhibitor project, biochemical, fluorescence polarization, FP-Rh probe ABPP | Acyl-protein thioesterase 2 (Homo sapiens), O95372 | recombinant LYPLA2 | inhibition, % at 5.9 µM | 320,000 compounds, 0.38% hits;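 active = inhibition above the screen-wide mean plus 3 SD, limit set per campaign, cut at about 26% in these data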;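 note: 0% = LYPLA2 with DMSO and 100% = wells lacking LYPLA2 enzyme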
PME-1 primary – PME-1 inhibitors via competitive probe labeling, primary screen, biochemical, fluorescence polarization, FP-Rh probe, HTS; recombinant PME-1; inhibition, % at 5.9 µM; 320,000 compounds, 0.53% hits; AID 2130, 2009;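 active = inhibition above the campaign mean of all compounds plus 3 SD, cut at about 26% in these data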;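 note: competitive labeling of PME-1 active site by serine hydrolase directed probe; 0% = PME-1 with DMSO and 100% = wells lacking PME-1 enzyme; inhibitors block probe labeling so polarization falls and inhibition rises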
MEX-5 binding – MEX-5 zinc finger RNA-binding disruptors – biochemical, C. elegans, fluorescence polarization, MLPCN library, primary screen | Zinc finger protein mex-5 (Caenorhabditis elegans), Q9XUB2 | AID 1832, 2009 | 300,000 compounds, 0.38% hits | activity score (negative = inhibition of binding), % at 10 µM | MEX-5/FITC-TCR2 RNA binding; active compounds read low;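 active = inhibition past about -25% in most replicates, and total fluorescence under double the plate's negative control median, limit read from the data; inconclusive = replicates evenly split on the limit, or fluorescence at least double controls; inactive = too little inhibition in most replicates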;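 note: 0% = DMSO and -100% = 5 µM competing unlabeled TCR2 RNA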
Target sequence (Q9XUB2 whole entry, looked up): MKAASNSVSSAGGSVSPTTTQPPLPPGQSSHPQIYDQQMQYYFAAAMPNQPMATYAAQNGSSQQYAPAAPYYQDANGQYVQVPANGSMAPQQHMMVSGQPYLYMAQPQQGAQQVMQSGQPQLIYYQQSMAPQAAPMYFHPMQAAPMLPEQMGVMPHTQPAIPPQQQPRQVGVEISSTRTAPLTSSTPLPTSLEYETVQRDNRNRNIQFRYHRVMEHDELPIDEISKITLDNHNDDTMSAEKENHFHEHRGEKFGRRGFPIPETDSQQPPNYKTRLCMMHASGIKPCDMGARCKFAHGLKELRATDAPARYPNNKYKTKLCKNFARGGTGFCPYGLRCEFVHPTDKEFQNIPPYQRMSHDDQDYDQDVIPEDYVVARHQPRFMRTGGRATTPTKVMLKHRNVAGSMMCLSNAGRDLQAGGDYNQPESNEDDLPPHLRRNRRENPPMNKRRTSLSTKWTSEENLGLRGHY
Fam108B counter – mouse Fam108B serine hydrolase inhibitors, primary screen, counter-screen for RBBP9 inhibitor project, biochemical, fluorescence polarization. recombinant Fam108B, FP-Rh probe fluorescence polarization. inhibition, % at 9.51 µM. 300,000 compounds, 0.33% hits. AID 1947, 2009;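 active = inhibition above the screen mean inhibition plus 3 SD, computed separately per campaign, cut at about 18% in these data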;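 note: inhibitors lower polarization as less probe binds the enzyme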
Starred values were filed as active, the others as inactive; ? = inconclusive; . = not tested or not shown. The list is not random: actives were taken first. Their share in the collection is about 1.6%.

SMILES | LYPLA1 counter | PREPL inhibitor | LYPLA2 inh | PME-1 primary | MEX-5 binding | Fam108B counter
N#Cc1c(N)n(CCOC(=O)c2cccc([N+](=O)[O-])c2)c2nc3ccccc3nc12 | -1 | 5 | -1 | 31* | 0 | 0
COc1cc(OC)c2c(c1)OC(c1ccc(OC)c(OC)c1)C(O)C2=O (stereo not drawn) | -1 | 10 | -3 | -3 | 3 | 3
O=C1CSC(=S)N1N1C(=O)c2cccc([N+](=O)[O-])c2C1=O | 0 | -5 | 4 | -2 | -28* | 1
C=CCN1C(=O)C2(OCCCO2)c2c(C)ccc(C)c21 | -1 | -3 | 3 | -5 | 1 | -3
COc1ccc(C(=O)N2C(=S)NC(=O)/C2=C\c2ccc(C)cc2)cc1 | -13 | -2 | -6 | -24 | -28* | -9
C=CC1=C(C(=O)O)N2C(=O)[C@@H](NC(=O)/C(=N\O)c3csc(N)n3)[C@H]2SC1 (stereo in doubt) | -3 | -11 | -3 | -7 | -26* | -2
COc1cc(CC(=O)Nc2ccc3c(c2)CCC3)cc(OC)c1OC | 3 | 22 | 9 | 2 | 2 | -1
CCN1C=C(Cc2cccs2)C2=C(C1)C(c1cccs1)C(C#N)=C(N)O2 (stereo not drawn) | -2 | 7 | 0 | -4 | 1 | -1
C/C(=N/Nc1ccnc2cc(Cl)ccc12)c1ccc(O)cc1 | -10 | 40 | -2 | 33* | 1 | 10
Cc1ccc(NC(=O)CN2C(=O)S/C(=C\c3ccc(-c4cccc(C(=O)O)c4C)o3)C2=O)cc1 | -4 | 6 | 2 | -6 | -15 | -9
O=C(NCCN1CCCC1)c1ccc(Cl)cc1 | -1 | 6 | 1 | -1 | 1 | 3
O=C(c1ccc(N2CCCC2=O)cc1)N1CCN(c2ccccc2Cl)CC1 | 0 | 9 | 10 | 2 | . | .
O=C(CCC(=O)Nc1ccccc1Cl)NNC(=S)Nc1ccccc1C(F)(F)F | -1 | 7 | 3 | 5 | -2 | 0
COc1ccc(-n2cnnc2SCCC#N)cc1 | -1 | -6 | 1 | 2 | 0 | -1
CCOC(=O)CSc1nc2cc3c(cc2cc1C#N)OCCO3 | -2 | 2 | -4 | 34* | 2 | -2
COc1ccc2[nH]c3c(N4CC(C)OC(C)C4)ncnc3c2c1 (stereo not drawn) | 3 | -1 | 2 | -8 | 0 | 2
O=C(NCC1CCCO1)c1nn2c(C(F)(F)F)cc(-c3cccs3)nc2c1Br (stereo not drawn) | 0 | -3 | -2 | 1 | -5 | 0
CCCCn1c(N)c(N(CC)C(=O)c2cccc(C)c2)c(=O)[nH]c1=O | -2 | 16 | 6 | 1 | 0 | 4
Cc1cc(N(C)C)ccc1N=Nc1ccc2ncccc2c1 | 7 | 26 | 12 | 32* | 2 | 11
C=CCOc1ccc(/C=N/NC(=O)c2cc3c(OC)cc(OC)cc3[nH]2)cc1 | -22 | 31 | -28 | 41* | -1 | 13
Cc1ccc(/C=C/C(=O)NCC2COc3ccccc3O2)o1 (stereo not drawn) | -3 | -7 | 0 | -3 | 0 | -2
O=C(CNc1cccc2ccccc12)N/N=C/C(Br)=C/c1ccccc1 | -8 | 24 | -3 | 27* | 0 | 8
COc1cccc(C2c3c(oc4ccccc4c3=O)C(=O)N2Cc2ccco2)c1 (stereo not drawn) | 2 | -3 | 6 | 5 | -48* | -3
C[C@@H]1Cc2c(O)c(O)cc(O)c2C(=O)O1 | 2 | 5 | 8 | -3 | -45* | 1
COc1ccccc1N1CCN(C(c2cccs2)C(C)NC(=O)C(=O)N2CCCCC2)CC1 (stereo not drawn) | 4 | 8 | -3 | -13 | 0 | -1
SMILES | LYPLA1 counter | PREPL inhibitor | LYPLA2 inh | PME-1 primary | MEX-5 binding | Fam108B counter
Cc1ccc(O)c(C(=O)c2cc(C#N)c(=O)n(-c3nccs3)c2)c1 | -7 | 12 | -7 | 33* | ? | 8
CC(C)c1ccc(S(=O)(=O)/N=C2\C=C(NS(=O)(=O)c3ccccc3)C(=O)c3ccccc32)cc1 | -13 | 9 | -19 | -12 | -4 | 6
Oc1ccc(-c2nc(-c3ccc(O)c(O)c3)cs2)cc1 | -6 | 12 | -3 | 14 | -68* | -1
C[C@H]1c2cccc(O)c2C(O)=C2C(=O)[C@]3(O)C(O)=C(C(N)=O)C(=O)[C@@H](N(C)C)C3[C@@H](O)C21 (stereo partly drawn) | 1 | 2 | 1 | 0 | -8 | 3
O=C1CSC(=S)N1/N=C/c1cc(Br)ccc1O | -7 | -1 | -10 | 4 | -5 | 6
CC1=C([N+](=O)[O-])C(c2cccc(Br)c2)C2=C(N1)c1ccccc1C2=O (stereo not drawn) | -12 | 24 | 7 | 33* | 1 | 15
Cc1ccc(SCc2cc(=O)c3c(=O)n(-c4ccccc4)[nH]c3[nH]2)cc1 | 0 | 4 | 3 | 3 | -12 | 5
O=C(CSc1nnc(CNC(=O)c2ccc(F)cc2)o1)c1ccccc1 | -1 | 13 | -1 | 2 | -2 | -3
N#CC1=C(N)C(C#N)(C#N)C(c2cccnc2)C2CCCC=C12 (stereo not drawn) | 5 | 17 | 2 | 9 | -26* | 1
COc1cc(C2Nc3cccc4cccc(c34)N2)ccc1O | -19 | 24 | -15 | 27* | -11 | 11
O=c1[nH]c2ccccc2nc1Cc1ccccc1 | 0 | -2 | -1 | -3 | 0 | 6
Cc1n[nH]c(=O)c2c(NC(=O)CSc3ccc(Br)cc3)oc(C)c12 | -3 | 6 | -9 | 6 | 0 | 3
CN1C(=O)C(CC(=O)Nc2ccc(F)cc2)N(Cc2ccco2)C1=S (stereo not drawn) | -4 | -4 | -6 | -1 | 2 | 0
Nc1nc(O)c(N=Nc2ccc(S(N)(=O)=O)cc2)c(=O)[nH]1 | . | . | . | . | 1 | .
CCCCOC(=O)Cn1c2ccc(OC)cc2c2nc3ccccc3nc21 | 0 | 2 | -5 | 4 | -28* | -2
COC(=O)c1cccc(NC(=S)NCCC2=CCCCC2)c1 | -1 | 3 | -3 | 3 | 1 | -1
Cn1cnnc1SCCCN1C(=O)c2cccc3cccc(c23)C1=O | 0 | 3 | -5 | 7 | -1 | 3
Cc1n[nH]c(=O)nc1N/N=C/c1ccc(O)c([N+](=O)[O-])c1 | 4 | -28 | 0 | -4 | -28* | 1

Source: PubChem
